Data on 14 compounds can be found in PubChem BioAssay (NCATS).

The structures appear in SMILES notation. Inconclusive results are not listed. Where a call stands in place of a potency, no number is given. The source made the active and inactive calls. Calls follow the shape of the dose curve; as a rule, active = well fitted activation curve with a large enough effect; inconclusive = small, poorly fitted or top-dose-only effect; inactive = flat fitted curve, though single readings scatter.

The nature of this test: Primary redox qHTS assay for identification of artifact compounds. (AID 1845223). Particulars: Amplex Red/HRP redox cycling with DTT, fluorescence; series mostly up to 53.8 µM. A digest of the protocol:
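Redox-cycling detection via DTT (250 uM final) oxidation coupled to Amplex Red (25 uM)/HRP (250 mU/mL) in HBSS. 15 min preincubation plus 30 min after DTT, room temperature. Ex/Em 525/598 nm; 4-parameter Hill fit against DMSO and 10 uM DA3003.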
Turning to `Cc1c(OCc2cccc(-c3ccc(C(=O)O)cc3)c2)cc2c(c1C)C(=O)C(C1CCCC1)C2` (centres undefined), the Potency entry is “inactive”.
The entry for `COc1cc2c(cc1OC(C)C)[C@H](c1ccc(Cl)cc1)N(c1ccc(N(C)CC3CCC(N4CCN(C)C(=O)C4)CC3)cc1)C(=O)C2` (some centres undefined) is “inactive”; for `O=C(Nc1ccc(CN2CCOCC2)cc1)c1ccc(-c2cccc(Cl)c2)o1` it is “inactive”.
Regarding `Cc1ccc(S(=O)(=O)N2CCC[C@H]2c2ccc(F)cc2)cc1`, the Potency entry is “inactive”.
The entry for `C=C1CCCC2(C)CCC(C(C)(C)OC3OC(C)C(O)C(O)C3OC(=O)/C(C)=C\C)CC12` (centres undefined) is “inactive”; for `Fc1ccc(-n2cc(CCCCN3CCC4(CC3)OCc3ccccc34)c3ccccc32)cc1` it is “inactive”.
Turning to `COc1cc(C(=O)NCC2(N(C)C)CCCC2)cc(OC)c1OCc1ccccc1`, the Potency result is “inactive”.
The value for `CCS(=O)c1nc(-c2cccc(OCc3ccccc3)c2)cc(C(F)(F)F)n1` (centres undefined) was “inactive”; that for `O=C(NCc1nc2ccccc2c(=O)n1-c1ccc(F)cc1)Nc1ccc(Cl)c(C(F)(F)F)c1` was “inactive”; that for `C/C=C/C1=CC2=C(CO1)C(=O)C(C)(OC(=O)c1c(C)cc(O)cc1OC)C(O)C2` (centres undefined) was “inactive”.
The value for `N#Cc1cc(C2=Nc3ccc(Br)cc3NC(=O)C2)ccn1` was “inactive”; that for `COC1CC(=O)C23C(=O)NC(Cc4c[nH]c5ccccc45)C2C(C)C2(C)OC2C3/C=C/CC(C)CC1O` (centres undefined) was “inactive”.
The entry for `O[C@@](Cc1ncc(CC2(C(F)(F)F)CC2)[nH]1)(c1ccc(-n2cccn2)cc1)C(F)(F)F` is “inactive”.
For the compound `CNC(=O)c1cc(Oc2ccc(NC(=O)c3cccc(C(F)(F)F)c3)cc2)ccn1`, the Potency entry was “inactive”.
